Reference: PubChem BioAssay (NCI)
This is part of a sample that, as a whole, favours compounds with a hit. Of some 79,000 tested, about 15% had one in any assay. Calls of active or inactive are those of the source. Cut-off read from the data, not from the text of the source: active = growth inhibition above about 70%; inactive = the rest.

How the values were obtained:
[1] = NCI Yeast Anticancer Drug Screen. Data for the rad50EPP+ strain (AID 151);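 note: 0% = growth of vehicle-treated control cultures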; settings: S. cerevisiae rad50 mutant strain, stronger effect = higher value
Method in brief: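 Measured: growth inhibition of rad50EPP+ yeast. Reference: vehicle-treated controls. Screen uses strains with defined genetic alterations in DNA damage repair or cell cycle control.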

[2] = NCI Yeast Anticancer Drug Screen. Data for the mgt1 strain (AID 153); settings: S. cerevisiae mgt1 mutant growth inhibition, stronger effect = higher value
Method in brief: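 Compounds were applied to mgt1 mutant yeast, and growth was then compared against vehicle-treated control cultures to give percent inhibition.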

[3] = NCI Yeast Anticancer Drug Screen. Data for the mec2-1 strain (AID 157); settings: S. cerevisiae mec2-1 strain, stronger effect = higher value
Method in brief: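 Compounds were applied to mec2-1 yeast cells. Their growth was then compared with that of vehicle-treated cultures to give growth inhibition.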

[4] = NCI Yeast Anticancer Drug Screen. Data for the rad14 strain (AID 159);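 note: 0% = growth of vehicle-treated control cultures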; settings: S. cerevisiae rad14 strain growth inhibition, stronger effect = higher value
Method in brief: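 Compound-treated yeast with a defined DNA-repair lesion; growth inhibition normalised to vehicle-treated cultures.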

[5] = NCI Yeast Anticancer Drug Screen. Data for the sgs1 mgt1 strain (AID 161);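 note: 0% = growth of cultures given vehicle only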; settings: S. cerevisiae sgs1 mgt1 strain, stronger effect = higher value
Method in brief: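 Compounds are added to genetically altered yeast, and growth is compared with cultures given vehicle alone to give percent inhibition.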

[6] = NCI Yeast Anticancer Drug Screen. Data for the CLN2oe strain (AID 163);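 note: 0% = growth of vehicle-only control cultures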; settings: S. cerevisiae CLN2oe strain, stronger effect = higher value
Method in brief: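 Cells of an engineered yeast line with disturbed cell-cycle regulation are treated with compound. Inhibition of growth is then calculated relative to the vehicle-treated reference.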

[7] = NCI Yeast Anticancer Drug Screen. Data for the cln2 rad14 strain (AID 165);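 note: 0% = growth equal to vehicle treated cultures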; settings: S. cerevisiae cln2 rad14 strain, stronger effect = higher value
Method in brief: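 Strain: cln2 rad14 yeast, altered in cell cycle control and DNA damage repair. Read-out: growth inhibition vs vehicle.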

[8] = NCI Yeast Anticancer Drug Screen. Data for the bub3 strain (AID 167); settings: S. cerevisiae bub3 mutant strain, stronger effect = higher value
Method in brief: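 Growth of a checkpoint-deficient yeast mutant is measured after compound exposure. Values represent inhibition relative to vehicle.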

[9] = NCI Yeast Anticancer Drug Screen. Data for the mlh1 strain (AID 171);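 note: 0% = growth of vehicle-treated control cultures of the same strain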; settings: S. cerevisiae mlh1 strain growth inhibition, stronger effect = higher value
Method in brief: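 Test agents were incubated with yeast bearing a defined DNA damage repair or cell cycle control alteration; values are growth inhibition normalised to vehicle-treated cultures.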

[10] = NCI Yeast Anticancer Drug Screen. Data for the sgs1 strain (AID 173);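 note: 0% = growth of vehicle-only control cultures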; settings: S. cerevisiae sgs1 mutant, stronger effect = higher value
Method in brief: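 Strain with an altered DNA repair or cell cycle pathway exposed to compound. Growth then measured. Value = inhibition versus vehicle control.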

[11] = NCI Yeast Anticancer Drug Screen. Data for the rad18 strain (AID 177); settings: S. cerevisiae rad18 mutant growth inhibition, stronger effect = higher value
Method in brief: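 DNA-repair-defective yeast; compound treatment; growth inhibition scored against vehicle.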

[12] = NCI Yeast Anticancer Drug Screen. Data for the wt1 strain (AID 149);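 note: 0% = growth of vehicle-treated wt1 cultures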; settings: S. cerevisiae wt1 strain (SPY 50644) growth inhibition, stronger effect = higher value
Method in brief: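 Readout: yeast growth inhibition, normalised to vehicle controls, in the wt1 strain exposed to test compounds.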

[13] = NCI Yeast Anticancer Drug Screen. Data for the rad50 strain (AID 155);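 note: 0% = growth of vehicle-only cultures of the same strain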; settings: S. cerevisiae rad50 strain growth inhibition, stronger effect = higher value
Method in brief: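 Compounds were tested on a yeast strain with an engineered DNA damage repair alteration; the reported value is growth inhibition normalised to vehicle treatment.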

[14] = NCI Yeast Anticancer Drug Screen. Data for the wt2 strain (AID 169);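 note: 0% = growth of vehicle-treated yeast cultures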; settings: S. cerevisiae wt2 strain growth inhibition, stronger effect = higher value
Method in brief: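 Growth of compound-treated yeast is measured and expressed as inhibition relative to vehicle-only controls.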

[15] = NCI Yeast Anticancer Drug Screen. Data for the mlh1 rad18 strain (AID 175); settings: S. cerevisiae mlh1 rad18 strain growth inhibition, stronger effect = higher value
Method in brief: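 A repair-deficient yeast strain is exposed to test compound, and growth is scored relative to vehicle-treated controls.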

[16] = at 5.0 µM (retest, dose inferred, filed as 0.5)
[17] = at 50.0 µM (retest, dose inferred, filed as 5.0)

Measured: growth inhibition

O=S(=O)(O)c1ccc2c(N=Nc3c(O)ccc4ccccc34)cccc2c1
active: [3]; at 50.0 µM 83.3% | [3]; at 100.0 µM 84% | [4]; at 100.0 µM 80% | [5]; [17] 70% | [5]; at 50.0 µM 83.2% | [6]; at 100.0 µM 74% | [8]; at 50.0 µM 93.8% | [8]; at 100.0 µM 75% | [9]; at 100.0 µM 70% | [10]; at 100.0 µM 77% | [11]; at 11.0 µM 77% | [11]; at 33.0 µM 87% | [11]; at 100.0 µM 92%
inactive: [1]; at 1.2 µM -3% | [1]; at 3.7 µM -1% | [1]; at 11.0 µM 17% | [1]; at 33.0 µM 35% | [1]; at 100.0 µM 39% | [2]; at 1.2 µM 0% | [2]; at 3.7 µM 0% | [2]; at 11.0 µM 12% | [2]; at 33.0 µM 37% | [2]; at 100.0 µM 66% | [3]; at 1.2 µM 1% | [3]; at 3.7 µM 6% | [3]; [16] 3% | [3]; at 11.0 µM 20% | [3]; at 33.0 µM 38% | [3]; [17] 48% | [4]; at 1.2 µM 1% | [4]; at 3.7 µM 1% | [4]; at 11.0 µM 20% | [4]; at 33.0 µM 40% | [5]; [16] -1% | [6]; at 1.2 µM -1% | [6]; at 3.7 µM -4% | [6]; at 11.0 µM -3% | [6]; at 33.0 µM 14% | [7]; [16] 0% | [7]; [17] -11% | [7]; at 50.0 µM 32.5% | [8]; at 1.2 µM -2% | [8]; at 3.7 µM -1% | [8]; [16] 0% | [8]; at 11.0 µM 23% | [8]; at 33.0 µM 59% | [8]; [17] 55% | [9]; at 1.2 µM 4% | [9]; at 3.7 µM 4% | [9]; at 11.0 µM 17% | [9]; at 33.0 µM 4% | [10]; at 1.2 µM 2% | [10]; at 3.7 µM 11% | [10]; at 11.0 µM 47% | [10]; at 33.0 µM 67% | [11]; at 1.2 µM 4% | [11]; at 3.7 µM 33%

Cc1cc(NC(=S)SCc2ccc(Cl)cc2)ccc1Cl
active: [12]; at 33.0 µM 98% | [12]; at 100.0 µM 98% | [1]; at 11.0 µM 92% | [1]; at 33.0 µM 99% | [1]; at 100.0 µM 99% | [13]; at 33.0 µM 97% | [13]; [17] 96% | [13]; at 50.0 µM 90.5% | [13]; at 100.0 µM 95% | [3]; at 33.0 µM 98% | [3]; [17] 97% | [3]; at 50.0 µM 92.5% | [3]; at 100.0 µM 98% | [5]; [17] 98% | [5]; at 50.0 µM 91.8% | [6]; at 33.0 µM 98% | [6]; at 100.0 µM 98% | [7]; [17] 95% | [7]; at 50.0 µM 90.5% | [8]; at 33.0 µM 99% | [8]; [17] 98% | [8]; at 50.0 µM 91.6% | [8]; at 100.0 µM 98% | [14]; at 33.0 µM 98% | [14]; at 100.0 µM 99% | [9]; at 33.0 µM 98% | [9]; at 100.0 µM 98% | [10]; at 33.0 µM 98% | [10]; at 100.0 µM 98% | [15]; [17] 96% | [15]; at 50.0 µM 90.6% | [11]; at 33.0 µM 98% | [11]; at 100.0 µM 96%
inactive: [12]; at 1.2 µM 11% | [12]; at 3.7 µM 24% | [12]; at 11.0 µM 63% | [1]; at 1.2 µM 3% | [1]; at 3.7 µM 29% | [13]; at 1.2 µM 12% | [13]; at 3.7 µM 10% | [13]; [16] 24% | [13]; at 11.0 µM 44% | [3]; at 1.2 µM -3% | [3]; at 3.7 µM 6% | [3]; [16] 0% | [3]; at 11.0 µM 29% | [5]; [16] 43% | [6]; at 1.2 µM -3% | [6]; at 3.7 µM 15% | [6]; at 11.0 µM 44% | [7]; [16] 29% | [8]; at 1.2 µM -4% | [8]; at 3.7 µM -8% | [8]; [16] 48% | [8]; at 11.0 µM 49% | [14]; at 1.2 µM -5% | [14]; at 3.7 µM 20% | [14]; at 11.0 µM 56% | [9]; at 1.2 µM -17% | [9]; at 3.7 µM -8% | [9]; at 11.0 µM 27% | [10]; at 1.2 µM -9% | [10]; at 3.7 µM -22% | [10]; at 11.0 µM 38% | [15]; [16] 11% | [11]; at 1.2 µM 13% | [11]; at 3.7 µM 35% | [11]; at 11.0 µM 69%
